Data as given in PubChem BioAssay (NCATS).
Inconclusive results are not listed. Unmarked numbers belong to inactive results. The call rests on the fitted dose curve; in most records, active means well fitted activation curve with a large enough effect; inconclusive means small, poorly fitted or top-dose-only effect; inactive means flat fitted curve, though single readings scatter.

test: Primary redox qHTS assay for identification of artifact compounds. (AID 1845223); settings: Amplex Red/HRP redox cycling with DTT, fluorescence; series mostly up to 53.8 µM; redox activity (% of DA3003): at the top concentration;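 further: 0% = DMSO and 100% = reference compound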
Outline: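 Amplex Red (25 uM) and HRP (250 mU/mL) in HBSS, with compounds for 15 min, then 250 uM DTT for 30 min, room temperature, dark. Fluorescence 525/598 nm read; normalized to DMSO and 10 uM DA3003; Hill fit.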

| SMILES | redox activity (% of DA3003) |
| --- | --- |
| CCCC(C(=O)O)c1c(C)nc2ccc(Cl)cc2c1-c1ccccc1 (stereo not given) | -2.89% |
| CC1=CC2=C(C)C(=O)[C@](C)(O)[C@H](O)C2=CO1 | -9.95% |
| Cc1cc(O[C@@H]2O[C@H](COC(=O)CC(=O)O)[C@@H](O)[C@H](O)[C@H]2O)c(C(C)C)cc1O | -8.09% [at 25.6 µM] |
| COc1ccc(-n2c(=O)[nH]c3cc(C(=O)NCc4ccc(Cl)cc4)sc3c2=O)nc1OC | -5.45% |
| C[C@@H]1O[C@@H](O[C@H]2[C@H](OC(=O)[C@]34CCC(C)(C)C[C@H]3C3=CCC5[C@@]6(C)CC[C@H](O[C@@H]7O[C@H](CO[C@@H]8OC[C@H](O)[C@H](O)[C@H]8O)[C@@H](O)[C@H](O)[C@H]7O)C(C)(C)C6CC[C@@]5(C)[C@]3(C)C[C@H]4O)OC[C@@H](O)[C@@H]2O)[C@H](O)[C@H](O[C@@H]2OC[C@](O)(CO)[C@H]2O)[C@H]1O[C@@H]1OC[C@H](O)[C@H](O[C@@H]2OC[C@@H](O)[C@H](O)[C@H]2O)[C@H]1O (stereo not given in full) | 19.6% [at 11.5 µM] |
| CC1=CCC[C@@H]2[C@@](C)(CCc3ccoc3)[C@H](C(=O)O)CC[C@@]12C | 4.54% |
| CC1=CC(=O)CC(C)(C)C1CO[C@@H]1O[C@H](CO)[C@@H](O)[C@H](O)[C@H]1O (stereo not given in full) | -2.87% |
| COC(=O)C1=CO[C@@H](O[C@@H]2O[C@H](CO)[C@@H](O)[C@H](O)[C@H]2O)[C@@H]2C(CO)=CC[C@H]12 | -7.92% |
| CC1(CO)CCCC2(C)C1C(OC(=O)c1ccccc1)CC1C(=O)OCC12O (stereo not given) | -13.4% |
| C[C@H]1CCN2C[C@]34C[C@@]5(C(=O)Nc6c5ccc5c6OC=CC(C)(C)O5)C(C)(C)C3C[C@]12C(=O)N4C (stereo not given in full) | 4.29% [at 25.6 µM] |
